Measured values from the supplement of paper PMC10037445.
“And” between values parts separate entries of the source, which are not always exact repeats. Equal entries are not always repeated. The full ranking holds about 2,900 compounds; the median of “NF-kB SEAP reporter activity, fold change vs agonist alone” is about 0.99, and the highest 2% start at about 2.6. The sample holds the highest values, similar compounds and a random draw of the others, so the mix is not that of the screen.

Experiments:
RAW-Dual [1] = experiment: NF-kB SEAP reporter activity, fold change vs agonist alone; higher = enhanced NF-kB activity; settings: library stock concentration (final ~1000-fold dilution): 10 mM
Procedure, shortened: (§1)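 Library stock was pin-tooled at 50 nL into 384-well plates of RAW-Dual macrophages (50,000 cells/well, DMEM), followed 1 h later by a PRR agonist, and the cells were kept at 37 °C, 5% CO2. Supernatant collected after 20 hours was read for IRF by QuantiLuc luminescence and for NF-κB by QuantiBlue absorbance at 620 nm. Reporter activity is fold change over agonist-alone wells, and a well counted as cytotoxic when its IncuCyte confluency was below 70% of agonist controls in both mask sets.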

RAW-Dual [2] = experiment: NF-kB SEAP reporter activity, fold change vs agonist alone; cytotoxicity flag (confluency mask): cytotoxic (confluency <70% of control); higher = enhanced NF-kB activity
Procedure, shortened: as §1

RAW-Dual [3] = experiment: NF-kB SEAP reporter activity, fold change vs agonist alone; cytotoxicity flag (confluency mask): not cytotoxic; higher = enhanced NF-kB activity
Procedure, shortened: as §1

[4] = cytotoxicity flag (confluency mask): cytotoxic (confluency <70% of control), agonist: MPLA (TLR4) […]
[5] = agonist: ODN 1826 (TLR9) 0.5 ug/mL
[6] = agonist: Pam2CSK4 (TLR2/6) 0.1 ug/mL
[7] = agonist: Pam3CSK4 (TLR2/1) 0.1 ug/mL
[8] = cytotoxicity flag (confluency mask): cytotoxic (confluency <70% of control), agonist: Imiquimod (TLR7) […]
[9] = cytotoxicity flag (confluency mask): not cytotoxic, agonist: Imiquimod (TLR7) […]
[10] = cytotoxicity flag (confluency mask): not cytotoxic, agonist: MPLA (TLR4) […]

CS(=O)(=O)O.Fc1ccc(C2CCNCC2COc2ccc3c(c2)OCO3)cc1 (stereo not given)
NF-kB SEAP reporter activity (RAW-Dual [1]; [4]): 1.43

CS(=O)(=O)O.Fc1ccc(C2CCNCC2COc2ccc3c(c2)OCO3)cc1 (stereo not given) (library stock concentration (final ~1000-fold dilution): 10 mM)
NF-kB SEAP reporter activity (RAW-Dual [2]; agonist: LPS (TLR4) 0.1 ug/mL): 1.08 | NF-kB SEAP reporter activity (RAW-Dual [2]; [5]): 0.542 | NF-kB SEAP reporter activity (RAW-Dual [2]; [6]): 0.486 | NF-kB SEAP reporter activity (RAW-Dual [2]; [7]): 0.425

Fc1ccc(Nc2nc(Nc3ccc(-c4nc5ccccc5[nH]4)cc3)nc(N3CCOCC3)n2)cc1 (library stock concentration (final ~1000-fold dilution): 10 mM)
NF-kB SEAP reporter activity (RAW-Dual [2]; agonist: LPS (TLR4) 0.1 ug/mL): 0.621 | NF-kB SEAP reporter activity (RAW-Dual [2]; [5]): 0.452 | NF-kB SEAP reporter activity (RAW-Dual [2]; [6]): 0.212 | NF-kB SEAP reporter activity (RAW-Dual [2]; [7]): 0.25

Fc1ccc(Nc2nc(Nc3ccc(-c4nc5ccccc5[nH]4)cc3)nc(N3CCOCC3)n2)cc1
NF-kB SEAP reporter activity (RAW-Dual [1]; [8]): 0.399 | NF-kB SEAP reporter activity (RAW-Dual [1]; [4]): 1.42

CCC(CC)(NC(=O)C(C)C)C(=O)NC(CCCNC(=N)N)C(=O)NC1(C(=O)NC(c2ccc(F)cc2)c2ccc(F)cc2)CCCC1 (stereo not given) (library stock concentration (final ~1000-fold dilution): 10 mM)
NF-kB SEAP reporter activity (RAW-Dual [3]; agonist: LPS (TLR4) 0.1 ug/mL): 0.847 | NF-kB SEAP reporter activity (RAW-Dual [3]; [5]): 0.788 | NF-kB SEAP reporter activity (RAW-Dual [3]; [6]): 0.957 | NF-kB SEAP reporter activity (RAW-Dual [3]; [7]): 0.971

CCC(CC)(NC(=O)C(C)C)C(=O)NC(CCCNC(=N)N)C(=O)NC1(C(=O)NC(c2ccc(F)cc2)c2ccc(F)cc2)CCCC1 (stereo not given)
NF-kB SEAP reporter activity (RAW-Dual [1]; [9]): 1.08 | NF-kB SEAP reporter activity (RAW-Dual [1]; [10]): 0.867

CC/C(C)=C/CC[C@](C)(O)C1CC[C@]2(C)C3C[C@@H](O[C@@H]4O[C@H](CO)[C@@H](O)[C@H](O)[C@H]4O[C@@H]4O[C@@H](C)[C@H](O)[C@@H](O)[C@H]4O)C4C(C)(C)C(O)CC[C@]4(C)C3C[C@H](O)C12 (stereo not given in full) (library stock concentration (final ~1000-fold dilution): 10 mM)
NF-kB SEAP reporter activity (RAW-Dual [3]; agonist: LPS (TLR4) 0.1 ug/mL): 1.2 | NF-kB SEAP reporter activity (RAW-Dual [3]; [5]): 0.992 | NF-kB SEAP reporter activity (RAW-Dual [3]; [6]): 0.952 | NF-kB SEAP reporter activity (RAW-Dual [3]; [7]): 1.14

CC/C(C)=C/CC[C@](C)(O)C1CC[C@]2(C)C3C[C@@H](O[C@@H]4O[C@H](CO)[C@@H](O)[C@H](O)[C@H]4O[C@@H]4O[C@@H](C)[C@H](O)[C@@H](O)[C@H]4O)C4C(C)(C)C(O)CC[C@]4(C)C3C[C@H](O)C12 (stereo not given in full)
NF-kB SEAP reporter activity (RAW-Dual [1]; [9]): 0.952 | NF-kB SEAP reporter activity (RAW-Dual [1]; [10]): 0.934

Cc1ccccc1C(=O)N1CCc2cc(-c3nc(NC(=O)Cc4ccc5c(c4)OCO5)sc3C)ccc21 (library stock concentration (final ~1000-fold dilution): 10 mM)
NF-kB SEAP reporter activity (RAW-Dual [3]; agonist: LPS (TLR4) 0.1 ug/mL): 1.34 and 1.45 | NF-kB SEAP reporter activity (RAW-Dual [3]; [5]): 0.971 and 0.758 | NF-kB SEAP reporter activity (RAW-Dual [3]; [6]): 0.716 and 0.692 | NF-kB SEAP reporter activity (RAW-Dual [3]; [7]): 0.695 and 0.61

CCS(=O)(=O)Nc1ccc(Oc2ccc(F)cc2F)c(-c2cn(C)c(=O)c3[nH]ccc23)c1
NF-kB SEAP reporter activity (RAW-Dual [1]; [8]): 1.54 | NF-kB SEAP reporter activity (RAW-Dual [1]; [4]): 2.13

CCNC(=O)c1cc2c(-c3cc(C(C)(C)O)ccc3Oc3c(C)cc(F)cc3C)cn(C)c(=O)c2[nH]1
NF-kB SEAP reporter activity (RAW-Dual [1]; [8]): 1.4 | NF-kB SEAP reporter activity (RAW-Dual [1]; [4]): 1.84

CCS(=O)(=O)Nc1ccc(Oc2ccc(F)cc2F)c(-c2cn(C)c(=O)c3[nH]ccc23)c1 (library stock concentration (final ~1000-fold dilution): 10 mM)
NF-kB SEAP reporter activity (RAW-Dual [2]; agonist: LPS (TLR4) 0.1 ug/mL): 3.19 | NF-kB SEAP reporter activity (RAW-Dual [2]; [5]): 2.18 | NF-kB SEAP reporter activity (RAW-Dual [2]; [6]): 0.424 | NF-kB SEAP reporter activity (RAW-Dual [2]; [7]): 1.13
